For orientation: inhibition means the drop in the measured response relative to a control, in per cent.

This is an account of results in PubChem BioAssay.

Each structure is given as a SMILES string. Unmarked numbers belong to inactive results. Activity calls are given as the source filed them. Unless noted, no stated cut-off is given here; in the data, active means inhibition above about 25%; inactive means the rest.

For experiment [1], the target named is Nuclear receptor coactivator 3 (Homo sapiens) (UniProt Q9Y6Q9). Description: SRC3 coactivator transcriptional activity inhibitors, confirmation, cell-based, luminescence, quadruplicate (AID 588792;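 active means mean inhibition over 43.08%, the solvent-only control mean plus 3 SD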;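 further: 0% = DMSO treated cells and 100% = gossypol at 36 µM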). As to conditions: HEK293 GAL4-SRC3 luciferase reporter, at 3.6 µM, hits give high values. For orientation: A reporter such as luciferase makes a cellular process visible.

For experiment [2], the system named is transactivating tegument protein VP16 (Human herpesvirus 1), Gal4-VP16 luciferase reporter. The experiment is described as follows: VP16 transactivation inhibitors, counter-screen for SRC3 inhibitor project, cell-based, luminescence, high throughput (AID 588794; in the data active means inhibition above about 30%). As to conditions: mammalian cells, VP16-driven luciferase reporter luminescence; at 3.6 µM; hits give high values. For orientation: Counterscreens check selectivity or assay interference.

The target of experiment [3] is Nuclear receptor coactivator 1 (Homo sapiens) (UniProt Q15788). The experiment is described as follows: SRC1 coactivator transcriptional activity inhibitors, confirmation, cell-based, luminescence, quadruplicate (AID 588820;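 active means mean inhibition above 46.68%, the untreated control wells mean plus 3 SD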;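 further: 0% = DMSO wells and 100% = gossypol 36 µM treated wells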). Conditions: HEK293 GAL4-SRC1 luciferase reporter, at 3.6 µM, hits give high values.
Experiment [4] is described as follows: VP16 transactivation inhibitors, counter-screen for SRC1 inhibitor project, cell-based, luminescence, high throughput (AID 588824). As to conditions: cell-based VP16 transactivation luciferase luminescence; at 3.6 µM; hits give high values.
Experiment [5] is described as follows: StAR promoter reporter inhibitors, counter-screen for LRH-1 inverse agonist project, cell-based, luminescence, high throughput (AID 651611; in the data active means inhibition above about 28%). As to conditions: StAR promoter luciferase reporter counterscreen, at 3.6 µM, hits give high values.
In experiment [6] the target is Nuclear receptor subfamily 5 group A member 2 (Homo sapiens) (UniProt O00482). Description: LRH-1 (NR5A2) inverse agonists, retest, confirmation, cell-based, luminescence (AID 651613; in the data active means inhibition above about 42%;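 further: HEK293T cells co-transfected with LRH-1 and StAR promoter luciferase reporter; 0% = vehicle wells and 100% = parental cells lacking receptor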). As to conditions: cell-based LRH-1 luciferase reporter, inverse agonism; at 3.6 µM; hits give high values.
The target in experiment [7] is Steroidogenic factor 1 (Homo sapiens) (UniProt Q13285). Description: SF1 (NR5A1) inverse agonists, counter-screen for LRH-1 inverse agonist project, cell-based, luminescence, high throughput (AID 651614; in the data active means inhibition above about 44%;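 further: cells cotransfected with StAR promoter reporter and SF1 expression vector; 0% = vehicle on cells with receptor and 100% = vehicle on cells lacking receptor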). As to conditions: cell-based SF1 luciferase reporter, at 3.6 µM, hits give high values.
The nature of experiment [8]: VP16 transactivation reporter inhibitors, counter-screen for LRH-1 inverse agonist project, cell-based, luminescence, high throughput (AID 651615; in the data active means inhibition above about 33%). Conditions: Gal4-VP16 luciferase reporter cells, at 3.6 µM, hits give high values.

Sequence of Steroidogenic factor 1 (Homo sapiens) (Q13285 whole entry, looked up, the tested form may be a part): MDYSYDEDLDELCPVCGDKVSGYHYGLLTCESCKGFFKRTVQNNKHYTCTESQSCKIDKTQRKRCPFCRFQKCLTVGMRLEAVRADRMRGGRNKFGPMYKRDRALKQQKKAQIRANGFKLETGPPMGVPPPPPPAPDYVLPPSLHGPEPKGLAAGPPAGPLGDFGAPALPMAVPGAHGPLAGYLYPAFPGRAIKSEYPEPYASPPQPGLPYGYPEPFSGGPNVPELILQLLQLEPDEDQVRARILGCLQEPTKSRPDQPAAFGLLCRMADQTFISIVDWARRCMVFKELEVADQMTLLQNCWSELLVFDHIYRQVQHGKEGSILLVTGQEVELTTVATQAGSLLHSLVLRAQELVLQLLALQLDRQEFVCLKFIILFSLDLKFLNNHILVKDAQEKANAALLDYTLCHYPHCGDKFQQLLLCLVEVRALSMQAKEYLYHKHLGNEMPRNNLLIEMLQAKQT
Sequence of Nuclear receptor coactivator 3 (Homo sapiens) (Q9Y6Q9 whole entry, looked up, the tested form may be a part): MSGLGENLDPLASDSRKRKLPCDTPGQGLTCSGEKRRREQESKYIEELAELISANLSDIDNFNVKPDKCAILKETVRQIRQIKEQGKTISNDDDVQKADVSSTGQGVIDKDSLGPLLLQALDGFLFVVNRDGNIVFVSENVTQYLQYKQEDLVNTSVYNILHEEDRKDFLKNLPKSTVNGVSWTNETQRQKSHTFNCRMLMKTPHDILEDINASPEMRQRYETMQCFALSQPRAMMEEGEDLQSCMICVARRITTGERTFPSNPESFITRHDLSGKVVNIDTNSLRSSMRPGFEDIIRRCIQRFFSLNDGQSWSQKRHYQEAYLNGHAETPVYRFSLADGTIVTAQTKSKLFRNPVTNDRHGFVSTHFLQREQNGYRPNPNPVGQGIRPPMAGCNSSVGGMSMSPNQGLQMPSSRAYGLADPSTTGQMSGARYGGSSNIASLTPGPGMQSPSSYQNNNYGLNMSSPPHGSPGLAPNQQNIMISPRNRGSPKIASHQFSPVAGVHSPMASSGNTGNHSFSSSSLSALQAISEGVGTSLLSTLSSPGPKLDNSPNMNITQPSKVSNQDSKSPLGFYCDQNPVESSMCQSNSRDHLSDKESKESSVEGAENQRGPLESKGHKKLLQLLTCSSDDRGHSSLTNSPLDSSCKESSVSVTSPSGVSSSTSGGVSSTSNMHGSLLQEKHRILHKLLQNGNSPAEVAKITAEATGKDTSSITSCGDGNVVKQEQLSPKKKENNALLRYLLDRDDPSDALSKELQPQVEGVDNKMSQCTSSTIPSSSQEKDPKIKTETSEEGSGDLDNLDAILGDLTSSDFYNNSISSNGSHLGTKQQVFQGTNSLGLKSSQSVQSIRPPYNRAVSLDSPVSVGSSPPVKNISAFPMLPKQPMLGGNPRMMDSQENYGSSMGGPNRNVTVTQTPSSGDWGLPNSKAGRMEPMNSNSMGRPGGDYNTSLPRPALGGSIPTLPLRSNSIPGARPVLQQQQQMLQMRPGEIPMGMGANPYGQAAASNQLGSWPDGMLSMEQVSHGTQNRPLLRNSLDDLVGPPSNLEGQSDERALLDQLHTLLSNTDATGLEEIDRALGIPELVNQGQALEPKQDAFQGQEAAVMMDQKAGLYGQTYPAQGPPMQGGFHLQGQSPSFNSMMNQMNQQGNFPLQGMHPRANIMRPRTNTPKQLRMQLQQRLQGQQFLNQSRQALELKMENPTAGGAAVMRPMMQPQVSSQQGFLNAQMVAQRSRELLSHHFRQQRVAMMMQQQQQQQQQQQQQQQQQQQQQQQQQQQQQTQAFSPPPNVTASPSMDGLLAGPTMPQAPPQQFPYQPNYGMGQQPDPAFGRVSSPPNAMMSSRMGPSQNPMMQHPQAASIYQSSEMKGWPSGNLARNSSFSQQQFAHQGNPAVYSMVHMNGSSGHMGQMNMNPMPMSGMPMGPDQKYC
Sequence of Nuclear receptor coactivator 1 (Homo sapiens) (Q15788 whole entry, looked up, the tested form may be a part): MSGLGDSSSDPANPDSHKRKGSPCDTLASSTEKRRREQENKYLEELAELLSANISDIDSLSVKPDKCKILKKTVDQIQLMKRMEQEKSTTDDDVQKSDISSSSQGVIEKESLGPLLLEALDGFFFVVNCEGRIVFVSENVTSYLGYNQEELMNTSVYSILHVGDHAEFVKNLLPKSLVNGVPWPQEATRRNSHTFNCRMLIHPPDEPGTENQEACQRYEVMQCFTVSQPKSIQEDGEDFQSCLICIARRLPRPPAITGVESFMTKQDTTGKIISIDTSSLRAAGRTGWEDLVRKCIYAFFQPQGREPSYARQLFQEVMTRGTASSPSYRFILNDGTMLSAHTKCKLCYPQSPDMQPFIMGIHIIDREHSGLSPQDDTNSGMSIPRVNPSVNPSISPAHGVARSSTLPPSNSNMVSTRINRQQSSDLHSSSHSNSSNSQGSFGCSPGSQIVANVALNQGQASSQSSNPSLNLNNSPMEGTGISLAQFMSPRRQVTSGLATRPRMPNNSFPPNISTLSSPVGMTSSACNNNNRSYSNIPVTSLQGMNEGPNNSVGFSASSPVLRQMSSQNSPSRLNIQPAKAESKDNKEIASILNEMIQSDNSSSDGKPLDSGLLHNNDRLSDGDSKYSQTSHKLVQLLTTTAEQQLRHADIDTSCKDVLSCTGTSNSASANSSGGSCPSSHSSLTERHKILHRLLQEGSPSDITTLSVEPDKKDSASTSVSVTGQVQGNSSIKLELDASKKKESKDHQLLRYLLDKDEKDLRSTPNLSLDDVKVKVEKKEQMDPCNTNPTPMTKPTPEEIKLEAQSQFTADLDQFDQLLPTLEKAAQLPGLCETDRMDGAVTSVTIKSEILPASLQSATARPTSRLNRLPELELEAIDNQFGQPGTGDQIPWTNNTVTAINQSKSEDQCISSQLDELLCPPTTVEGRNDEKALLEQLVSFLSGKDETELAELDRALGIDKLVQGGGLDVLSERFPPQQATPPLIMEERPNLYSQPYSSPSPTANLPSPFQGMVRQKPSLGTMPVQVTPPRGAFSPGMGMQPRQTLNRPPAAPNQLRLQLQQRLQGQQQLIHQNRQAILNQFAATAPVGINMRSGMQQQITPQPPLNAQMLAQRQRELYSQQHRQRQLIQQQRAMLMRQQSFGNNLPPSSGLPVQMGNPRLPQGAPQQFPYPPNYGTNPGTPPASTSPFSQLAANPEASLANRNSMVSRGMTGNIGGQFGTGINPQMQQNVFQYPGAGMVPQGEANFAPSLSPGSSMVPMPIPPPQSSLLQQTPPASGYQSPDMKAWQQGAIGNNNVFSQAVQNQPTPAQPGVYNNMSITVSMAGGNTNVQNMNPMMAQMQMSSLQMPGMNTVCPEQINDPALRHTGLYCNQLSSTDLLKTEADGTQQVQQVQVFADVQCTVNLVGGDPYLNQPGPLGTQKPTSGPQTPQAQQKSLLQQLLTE
Sequence of Nuclear receptor subfamily 5 group A member 2 (Homo sapiens) (O00482 whole entry, looked up): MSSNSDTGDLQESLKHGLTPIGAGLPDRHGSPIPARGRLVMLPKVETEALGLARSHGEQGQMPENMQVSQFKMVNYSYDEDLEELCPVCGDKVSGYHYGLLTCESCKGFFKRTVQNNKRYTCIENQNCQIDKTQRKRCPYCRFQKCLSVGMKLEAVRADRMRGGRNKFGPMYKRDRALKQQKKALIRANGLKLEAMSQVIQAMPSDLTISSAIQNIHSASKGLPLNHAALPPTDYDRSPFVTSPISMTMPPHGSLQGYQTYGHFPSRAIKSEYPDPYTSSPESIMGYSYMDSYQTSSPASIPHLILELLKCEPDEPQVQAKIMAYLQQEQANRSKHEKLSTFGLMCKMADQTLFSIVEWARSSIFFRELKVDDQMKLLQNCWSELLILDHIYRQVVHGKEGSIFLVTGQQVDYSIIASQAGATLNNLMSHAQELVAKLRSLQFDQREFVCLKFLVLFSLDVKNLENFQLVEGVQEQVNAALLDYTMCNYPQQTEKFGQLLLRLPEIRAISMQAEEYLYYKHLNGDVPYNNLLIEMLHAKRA

As to `CCC[N+]1(CC#CCC(c2ccccc2)c2ccccc2)CCCCC1`, the inhibition in experiment [1] is 28.8%; in experiment [2], 40.3% (active); in experiment [3], 21.4%; in experiment [4] it was 53.2% (active); in experiment [5] it was 24.2%; in experiment [6], 104% (active). Besides, the inhibition was 67.9% (active) in experiment [7] and 73.6% (active) in experiment [8].
As for `CN(Cc1cnc2nc(N)nc(N)c2n1)c1ccc(C(=O)NC(CCC(=O)O)C(=O)O)c2ccccc12` (configuration not stated), the inhibition in experiment [1] is 63.8% (active); in experiment [2], 15%; in experiment [3] it was 68% (active); in experiment [4], 13.2%; in experiment [5], 77.9% (active); in experiment [6], 45.5% (active). The inhibition is 47.6% (active) in experiment [7] and 12.9% in experiment [8].
As for `c1ccc(-c2cccc(-c3ccccn3)n2)nc1`, the inhibition in experiment [1] was 75.8% (active); in experiment [2], 39.9% (active); in experiment [3] it was 56.6% (active); in experiment [4] it was 32% (active); in experiment [5], 82.3% (active); in experiment [6], 96.7% (active). The inhibition in experiment [7] is 71.8% (active); in experiment [8], 41.8% (active).
Turning to `CCc1ccc(/C=C/c2c[nH]c3ccccc23)[n+](CC)c1`, the inhibition in experiment [1] was 29.8%; in experiment [2], 43.6% (active); in experiment [3], 24.4%; in experiment [4] it was 58% (active); in experiment [5] it was 39.4% (active); in experiment [6], 87.6% (active). Further, the figures for the inhibition in experiment [7] and in experiment [8] were 74% (active) and 75.8% (active), respectively.
For `Cc1ccc(O)c(N=Nc2nccs2)c1`, the inhibition in experiment [1] is 65.3% (active); in experiment [2], 57% (active); in experiment [3], 36%; in experiment [4], 55.5% (active); in experiment [5], 79.3% (active); in experiment [6], 97.6% (active). Moreover, the inhibition is 78.5% (active) in experiment [7] and 62.3% (active) in experiment [8].
On to `O=C(Nc1ccc2c(c1)OCCO2)C(c1cc2ccccc2o1)N1CCN(c2ccc(C(F)(F)F)cn2)CC1` (configuration not stated), for which the inhibition in experiment [1] was 19.5%; in experiment [2] it was 6.65%; in experiment [3], -13.5%; in experiment [4], -14.1%; in experiment [5] it was -29.7%; in experiment [6] it was -44.4%. Also, the inhibition in experiment [7] is -28%; in experiment [8], -10.8%.
On to `CC1(C)CC(N2CCN(c3ccccc3)CC2)=CC(=[N+]2CCCC2)C1`, for which the inhibition in experiment [1] is 23.8%; in experiment [2], 37.6% (active); in experiment [3] it was 2.88%; in experiment [4], 33.1% (active); in experiment [5], 30% (active); in experiment [6], 73.2% (active). Also, the inhibition in experiment [7] is 66.5% (active); in experiment [8] it was 63.7% (active).
As for `O=C(Nc1nc(-c2ccccc2)cs1)c1ccccc1NS(=O)(=O)c1ccc(F)cc1`, the inhibition in experiment [1] was 40.7%; in experiment [2], 65.5% (active); in experiment [3] it was 45%; in experiment [4], 60.5% (active); in experiment [5] it was 66.6% (active); in experiment [6] it was 101% (active). Further, the results for the inhibition in experiment [7] and in experiment [8] were 87.5% (active) and 79.3% (active), respectively.
In the case of `N#Cc1cc2c(nc1SCC(=O)N1CCOCC1)CCCCC2`, the inhibition in experiment [1] is 21.1%; in experiment [2], 21.5%; in experiment [3] it was -34.5%; in experiment [4], -17.9%; in experiment [5] it was -55%; in experiment [6], -116%. In addition, the inhibition in experiment [7] was -87.7%; in experiment [8], -62.9%.
